# High-throughput results as filed in PubChem BioAssay.
# LMNA splice mod – LMNA splicing modulation. hit rate 0.01% among 200,000. Potency, µM (top dose mostly 46.1 µM), for the others: at the top dose ratio change, negative = inhibition, most hits filed as inhibitors. HeLa LMNA splicing GFP/RFP minigene ratio, 48 h; active = well fitted inhibition curve with a large enough effect in the signal ratio, with a control signal flat, not every such curve was filed as active; inconclusive = small, poorly fitted or top-dose-only effect, or effect the other way, or a change in a side signal; the % refers to the signal ratio; also: potency is read from the fitted curve at half-maximal effect
#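 S3 HeLa stable clones carrying a lamin A-EGFP splicing minigene plus DsRed2 were seeded at 600 cells/well in Opti-MEM with 2% FBS, pin-dosed and incubated 48 h at 37°C. Acumen cytometry (488 nm) gave the GFP/RFP total-intensity ratio.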
# KinaseGlo FLuc – blocks Kinase-Glo luciferase, a counter-screen artifact. Q27757. Kinase-Glo luciferase, ATP luminescence, 8 min. Potency, µM (top dose mostly 38.3 µM), inactives show top-dose activity change, negative = inhibition, hits mostly inhibitors. hit rate 0.28% among 200,000; active = well fitted inhibition curve with a large enough effect; inconclusive = small, poorly fitted or top-dose-only effect; also: potency is read from the fitted curve at half-maximal effect; nearly all actives have a fitted effect of over 60% in size
#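 Substrate mix (final 50 mM imidazole pH 7.2, 50 mM KCl, 7 mM MgCl2, 10 uM ATP, 0.01% Tween 20, 0.05% BSA) plus pin-tool compound, then Kinase-Glo detection mix; 8 min ambient, luminescence read.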
# HPGD inh – inhibitors of human 15-hydroxyprostaglandin dehydrogenase (HPGD) | P15428 | purified HPGD, NADH fluorescence kinetic, PGE2 substrate | Potency, µM, for inactives: at the highest dose activity change, negative = inhibition, usual class: inhibitors | hit rate 4.3% among 150,000 | AID 894; also: potency is read from the fitted curve at half-maximal effect
# Target sequence (P15428 whole entry, looked up): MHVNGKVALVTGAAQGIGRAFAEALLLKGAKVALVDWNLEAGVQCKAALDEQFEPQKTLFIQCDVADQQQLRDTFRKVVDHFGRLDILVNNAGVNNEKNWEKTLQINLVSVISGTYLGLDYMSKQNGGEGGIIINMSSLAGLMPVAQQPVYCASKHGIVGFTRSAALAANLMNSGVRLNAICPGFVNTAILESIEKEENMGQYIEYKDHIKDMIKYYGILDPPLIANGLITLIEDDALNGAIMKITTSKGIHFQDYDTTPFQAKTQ
#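 20 nM HPGD preincubated 15 min at room temperature with compound in 50 mM Tris-HCl pH 8, 0.01% Tween 20. Started with 1 mM NAD+ and 30 uM prostaglandin E2; NADH fluorescence (360/450 nm) read 5 times over 30-s intervals, last minus first.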
# ALDH1A1 inh – ALDH1A1 (human) enzyme inhibition; P00352; Purified ALDH1A1, NADH fluorescence, propionaldehyde substrate; Potency, µM (doses to about 75.3 µM), for the others: at the top dose activity, negative = inhibition, most hits filed as inhibitors; hit rate 7.3% among 220,000; AID 1030;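 also: potency is read from the fitted curve at half-maximal effect; plate controls were no enzyme wells and a reference inhibitor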
# Target sequence (P00352 whole entry, looked up): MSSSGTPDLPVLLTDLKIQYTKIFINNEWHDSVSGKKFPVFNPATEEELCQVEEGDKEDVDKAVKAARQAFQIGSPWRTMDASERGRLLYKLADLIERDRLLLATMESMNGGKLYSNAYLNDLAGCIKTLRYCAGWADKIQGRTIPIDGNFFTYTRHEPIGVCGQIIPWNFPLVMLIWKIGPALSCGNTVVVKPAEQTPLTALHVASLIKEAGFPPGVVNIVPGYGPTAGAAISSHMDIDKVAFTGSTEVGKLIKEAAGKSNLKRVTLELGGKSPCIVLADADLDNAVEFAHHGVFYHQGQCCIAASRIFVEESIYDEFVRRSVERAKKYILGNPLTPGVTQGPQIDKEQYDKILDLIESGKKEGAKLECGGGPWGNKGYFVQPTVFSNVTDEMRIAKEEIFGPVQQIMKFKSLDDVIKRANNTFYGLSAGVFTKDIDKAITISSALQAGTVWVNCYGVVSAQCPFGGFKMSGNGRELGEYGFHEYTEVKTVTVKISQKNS
# PNC inhibitor – inhibitors of perinucleolar compartment assembly. PC3M PTB-GFP, PNC prevalence imaging, 16 h; hits give low values. activity change (PNC), negative = inhibition, % at 10 µM. hit rate 3.1% among 140,000;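 active = readout at or below -70, meaning at least 70% loss of cells showing the perinucleolar compartment, a nuclear body marking cancer cells; inconclusive = readout between -30 and a set limit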;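 also: plate controls were DMSO wells for no effect and camptothecin positive control wells for full effect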
#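 PC3M cells stably expressing PTB-GFP, 750–1000 cells/well, treated 16 h at 37 °C with compound (23 nl of library stock), in duplicate. After paraformaldehyde fixation and Hoechst stain, imaged at 20x; PNC prevalence scored by image analysis.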
# * = called active by the depositor; ? = inconclusive; nt = no result given; [ ] = dose if it differs, or a comment. Sampled rows, rich in hits. Any-hit rate of the full collection: about 10%. Unless noted, calls follow the shape of the dose curve; as a rule, active = well fitted inhibition curve with a large enough effect (not every such curve was filed as active); inconclusive = small, poorly fitted or top-dose-only effect, or another doubt; inactive = no such curve, though single readings can be large or run the other way. Unless noted, % is scaled to controls: 0 for no effect and ±100 for the full control effect.
SMILES,LMNA splice mod,KinaseGlo FLuc,HPGD inh,ALDH1A1 inh,PNC inhibitor
CCOCCOc1nc(C)cc(C)c1S(=O)(=O)c1ccccc1C,4.1%[46 µM],1.2%,nt,0.3%,nt
CCC(Oc1ccccc1)C(=O)Nc1ccc(OCc2cc(=O)n3ccc(C)cc3n2)cc1 (stereo not drawn),8.9%[46 µM],nt,nt,nt,nt
CC(C)CCn1c(COc2ccccc2)n[nH]c1=S,-17.5%[46 µM],0.9%,nt,-10.9%,nt
CCOC(=O)CSc1nnc(CSc2nc3ccccc3c(=O)[nH]2)n1-c1ccccc1,-4.4%,1.8%,4.47µM*,?,34.6
O=C1CCCCCN1CSc1nc2ccccc2s1,5.8%,-1.6%,-23.8%,12.6µM*,-7.2
Cc1ccc(S(=O)(=O)NNC(=S)NC(=O)c2ccc([N+](=O)[O-])cc2)cc1,4.2%,1.4%,28.2µM*,17.8µM*,82.1
O=C(CN1CCOCC1)Nc1scc(-c2ccccc2)c1C(=O)N1CCOCC1,13.5%,-0.7%,-10.8%,-27.0%,-15.6
COc1ccc(-n2nnnc2SCC(=O)NCc2ccco2)cc1OC,3.3%,-5.0%,-18.1%,-0.4%,25.4
Cc1cccc(Nc2nnc(SCc3cc(=O)n4cc(C)ccc4n3)s2)c1,3.4%,2.1%,15.8µM*,-9.3%,?
COCC(C)NC(=O)NC1(C(F)(F)F)Oc2ccc(Cl)cc2O1 (stereo not drawn),?,nt,nt,22.4µM*,?
Cc1ccc(-c2nn3nnnc3c3ccccc23)cc1C,3.8%[0.0737 µM],-0.3%,-13.4%,7.08µM*,28.7
CCOc1ccc(CNC(=O)C2CCN(S(=O)(=O)N3CCC(C)CC3)CC2)cc1OC,4.4%[46 µM],nt,nt,nt,nt
COc1cc(N=Nc2c(O)c3ccccc3[nH]c2=O)c(OC)cc1N=Nc1ccccc1,-4.5%[46 µM],nt,nt,15.8µM*,nt
O=C(COc1ccc(Cl)cc1)NCC(c1ccco1)S(=O)(=O)c1ccc(F)cc1 (stereo not drawn),2.8%[46 µM],nt,nt,nt,nt
Cc1ccccc1CSCC(=O)NC1CCCC1,2.4%,17.8%,17.8µM*,8.0%,-28.5
CN(C)S(=O)(=O)c1ccc(/C(O)=C2/C(=O)C(=O)N(CCN3CCCCC3)C2c2cccnc2)cc1 (stereo not drawn),nt,0.3%,-9.4%,22.4µM*,nt
CCCC[C@H](CC)CN1CN(C[C@@H](CC)CCCC)CC(C)(N)C1,-16.0%,-0.2%[17.1 µM],1.3%,1.3%[20.9 µM],nt
C[C@H]1Cc2c(COc3ccccc3)nc3c(c2CO1)CN(S(=O)(=O)c1ccc(C#N)cc1)CC3,16.4%[9.22 µM],-5.8%[7.66 µM],-1.6%,6.0%[13.5 µM],nt
O=Cc1cn(-c2ccccc2)nc1-c1ccc2c(c1)OCCO2,?,1.5%,-12.8%,17.8µM*,?
Cc1cc(C)n(-c2cc(N3CCN(C(=O)c4cccc(F)c4)CC3)ccc2[N+](=O)[O-])n1,?,4.1%,-13.4%,4.47µM*,12.2
Clc1ccc(/C=C/c2nc3ccccc3[nH]2)c(Cl)c1,?,7.08µM*,?,?,12.1
Cc1ccc(OCCCN2C(=O)C(=O)c3cc(C)ccc32)cc1,nt,-0.5%,nt,0.1µM*,nt
C=CCNc1sc(C(=O)c2ccccc2)c(N)c1C#N,-19.9%,0.5%,-18.0%,?,-25.5
COc1cc2c(cc1OC)C(C1C(=O)CC(C)(C)CC1=O)N(C(=O)CCl)CC2 (stereo not drawn),18.3%,0.7%,-10.6%,?,-80.1*
O=C(C1CCN(S(=O)(=O)c2ccc(Cl)cc2)CC1)N1CCOCC1,2.2%,-2.5%,-14.9%,-1.9%,?
SMILES,LMNA splice mod,KinaseGlo FLuc,HPGD inh,ALDH1A1 inh,PNC inhibitor
N#Cc1c(Nc2ccc(F)cc2)sc(C(=O)c2ccc(F)cc2)c1N,5.9%,-3.5%,?,22.4µM*,1.9
C=CC[C@@H]1C=C[C@H](O/N=C2\c3cc(OC)ccc3O[C@H](c3cccc(OC)c3)[C@H]2O)[C@H](CO)O1,nt,nt,nt,6.0%[13.5 µM],nt
Cc1ccc(C2c3sc(=O)[nH]c3SC3C(=O)NC(=O)C32)cc1 (stereo not drawn),3.7%,-1.3%,-3.5%,?,-29.4
CCC(C)NS(=O)(=O)c1ccc(OCC(=O)Nc2ccc3c(c2)OCO3)cc1 (stereo not drawn),0.7%,2.2%,-14.9%,1.26µM*,8.5
CCOc1ccc(S(=O)(=O)Nc2nc3ccc(OC)cc3s2)cc1,-2.4%,17.8%,-23.4%,4.9%,1.8
CC(C)Cc1nnc(NC(=O)Cc2ccccc2[N+](=O)[O-])s1,-6.2%,-0.9%,31.6µM*,?,?
O=S1(=O)c2ccccc2N=NN1Cc1ccc(Cl)c(Cl)c1,9.8%,-4.8%,5.62µM*,2.51µM*,-22.3
CCC(=O)NCCC1CCc2ccc3c(c21)CCO3 (stereo not drawn),?,-4.6%,-11.6%,-14.5%,nt
O=C(c1cc(=O)[nH]c2ccccc12)N1CCN(c2ccc([N+](=O)[O-])cc2)CC1,nt,nt,nt,2.99µM*,nt
CC(C)Oc1ccc(CNC(=O)Cn2c(=O)oc3ccccc32)cc1,-2.7%,16.8%,20µM*,-9.8%,19.8
O=[N+]([O-])c1cc(Br)cc(/C=N/n2cnnc2)c1O,nt,-5.5%,nt,?,nt
Cc1ccc(S(=O)(=O)Cc2ccc(C(=O)N3CCN(Cc4ccccc4)CC3)o2)cc1,-5.7%,-0.9%,-23.1%,8.91µM*,?
O=P(O)(O)CP(=O)(O)O,11.6%,-4.2%,-6.3%,4.4%,-100.0*
NC(=O)c1ccsc1NC(=O)C1CCCN1S(=O)(=O)c1ccc(Cl)cc1 (stereo not drawn),-15.0%,-0.7%,?,?,67.4
COCC(O)CSc1nc(C)[nH]c1[N+](=O)[O-] (stereo not drawn),10.6%,4.0%,-17.4%,1.5%,-28.1
COc1cccc(S(=O)(=O)Nc2ccc(C(=O)N3CCCCCC3)cc2)c1,nt,nt,nt,22.4µM*,nt
O=C(NNC(=S)Nc1cccc(C(F)(F)F)c1)c1ccc(Cl)cc1Cl,?,0.9%,-14.7%,20µM*,-1.0
O=C(c1ccco1)N1CCN(C(=O)C(Sc2ccccc2)c2ccccc2)CC1 (stereo not drawn),-20.7%,-2.5%,-10.7%,14.1µM*,?
O=C(O)/C=C\C(=O)Nc1ccc2c(c1)C(=O)c1cc(F)ccc1-2,nt,-3.4%[7.66 µM],-3.7%,?,nt
CCC/C(=N/NC(=O)c1ccc2c(c1)OCO2)c1cccs1,-1.9%,-12.5%,15.8µM*,?,-22.1
O=C(c1cc(C(F)(F)F)cc(C(F)(F)F)c1)N1CCC[C@@]2(CCN(Cc3ccccc3)C2)C1,nt,-1.7%,-6.3%,1.8%,nt
COc1cccc(/C=C2\C(=O)N(c3cccc(C)c3)C(=O)c3ccccc32)c1,-1.4%,-4.2%,3.98µM*,?,?
COc1ccc(C(=S)N2CCOCC2)cc1OS(=O)(=O)c1ccccc1[N+](=O)[O-],-15.6%,-2.7%,31.6µM*,11.2µM*,104.4
CC(=O)Nc1ccc(S(=O)(=O)NCC2CCC(C(=O)NCCC3=CCCCC3)CC2)cc1 (stereo not drawn),0.7%,-1.4%,-28.8%,-1.2%,?
